The values that follow come from paper PMC4081100, “A DNA-binding-site landscape and regulatory network analysis for NAC transcription factors in Arabidopsis thaliana”.

Assay in all cases: universal protein binding microarray (PBM); transcription factors of Arabidopsis thaliana; high values mean tight binding
Assay [1] has as its target GST-NTL6(1-168) (Arabidopsis thaliana, UniProt Q9SCK6 1-168). The settings on record: protein: recombinant; tags: GST; chain copies: 2; dsDNA, one strand shown. The method, boiled down: (§1)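 Each value is a normalised enrichment score (E-score) describing binding. The GST-tagged proteins, NAC-domain, full-length or DNA-binding-domain, were induced in cells (zinc-finger proteins with zinc acetate added) and purified on glutathione–Sepharose 4B. They were applied at 200 to 500 nM final, in duplicate, to double-stranded custom all-10-mer Agilent 4 × 180K arrays, and gapped and ungapped 8-mers were scored.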

Assay [2] has as its target GST-WRKY1(266-371) (Arabidopsis thaliana, UniProt Q9SI37 266-371). The settings on record: protein: recombinant; tags: GST; dsDNA, one strand shown. The method, boiled down:
as §1

Assay [3] deals with T1, GST-ANAC055(1-171) (Arabidopsis thaliana, UniProt Q9LDY8 1-171).
T1 sequence: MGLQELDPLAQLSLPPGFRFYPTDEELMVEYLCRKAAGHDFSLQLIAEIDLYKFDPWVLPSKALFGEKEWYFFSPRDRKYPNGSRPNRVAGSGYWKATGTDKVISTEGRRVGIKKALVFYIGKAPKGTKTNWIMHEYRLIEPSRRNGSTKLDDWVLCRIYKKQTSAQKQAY
The following applies: protein: recombinant; tags: GST; chain copies: 2; dsDNA, one strand shown. The method, boiled down: as §1

Assay [4] concerns the target T2, GST-ANAC019 NAC domain (Arabidopsis thaliana, UniProt Q9C932 14-162).
T2 sequence: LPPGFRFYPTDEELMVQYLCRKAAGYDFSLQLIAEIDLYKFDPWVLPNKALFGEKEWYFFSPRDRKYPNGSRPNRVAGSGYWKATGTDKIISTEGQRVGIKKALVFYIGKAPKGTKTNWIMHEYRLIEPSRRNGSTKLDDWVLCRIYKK
The following applies: protein: recombinant; tags: GST; chain copies: 2; dsDNA, one strand shown. The method, boiled down:
as §1

Assay [5] concerns the target T3, GST-ANAC092(1-285) full length (Arabidopsis thaliana, UniProt Q9FKA0 1-285).
T3 sequence: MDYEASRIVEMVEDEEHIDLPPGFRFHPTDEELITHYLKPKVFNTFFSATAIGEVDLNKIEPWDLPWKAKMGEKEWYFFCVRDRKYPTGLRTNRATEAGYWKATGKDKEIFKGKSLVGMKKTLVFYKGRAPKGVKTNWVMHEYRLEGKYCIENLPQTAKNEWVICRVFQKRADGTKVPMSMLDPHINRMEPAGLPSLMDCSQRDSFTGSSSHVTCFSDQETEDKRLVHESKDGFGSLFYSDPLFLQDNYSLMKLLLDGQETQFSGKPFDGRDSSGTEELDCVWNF
The settings on record: protein: recombinant; tags: GST; chain copies: 2; dsDNA, one strand shown. The method, boiled down: as §1

Assay [6] deals with T4, GST-NST2(1-184) (Arabidopsis thaliana, UniProt Q9M274 1-184).
T4 sequence: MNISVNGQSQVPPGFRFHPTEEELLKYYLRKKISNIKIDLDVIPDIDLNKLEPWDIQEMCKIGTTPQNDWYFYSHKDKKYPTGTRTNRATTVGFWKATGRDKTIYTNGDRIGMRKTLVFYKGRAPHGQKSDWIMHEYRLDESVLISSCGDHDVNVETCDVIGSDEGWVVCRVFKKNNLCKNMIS
The following applies: protein: recombinant; tags: GST; chain copies: 2; dsDNA, one strand shown. The method, boiled down: as §1

Assay [7] addresses T5, GST-ATAF1 NAC domain (Arabidopsis thaliana, UniProt Q39013 7-158).
T5 sequence: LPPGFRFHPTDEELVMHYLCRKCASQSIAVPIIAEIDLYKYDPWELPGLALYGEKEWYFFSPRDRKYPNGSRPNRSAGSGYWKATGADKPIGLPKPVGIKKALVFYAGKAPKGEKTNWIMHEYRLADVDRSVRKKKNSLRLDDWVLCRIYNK
The following applies: protein: recombinant; tags: GST; chain copies: 2; dsDNA, one strand shown. The method, boiled down:
as §1

Assay [8] deals with T6, GST-NAP(1-166) (Arabidopsis thaliana, UniProt O49255 1-166).
T6 sequence: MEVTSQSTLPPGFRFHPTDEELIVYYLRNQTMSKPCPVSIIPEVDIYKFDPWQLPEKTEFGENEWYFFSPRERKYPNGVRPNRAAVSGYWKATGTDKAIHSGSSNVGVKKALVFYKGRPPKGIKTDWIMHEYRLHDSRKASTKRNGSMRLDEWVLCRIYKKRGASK
The following applies: protein: recombinant; tags: GST; chain copies: 2; dsDNA, one strand shown. The method, boiled down:
as §1

In assay [9] the target is T7, GST-NTL8 NAC domain (Arabidopsis thaliana, UniProt Q9XIN7 14-156).
T7 sequence: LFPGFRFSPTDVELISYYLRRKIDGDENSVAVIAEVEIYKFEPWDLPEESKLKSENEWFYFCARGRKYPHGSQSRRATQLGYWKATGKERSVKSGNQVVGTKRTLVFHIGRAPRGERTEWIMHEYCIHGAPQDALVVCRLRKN
The settings on record: protein: recombinant; tags: GST; chain copies: 2; dsDNA, one strand shown. The method, boiled down:
as §1

Chain of GST-NTL6(1-168) (Q9SCK6 1-168): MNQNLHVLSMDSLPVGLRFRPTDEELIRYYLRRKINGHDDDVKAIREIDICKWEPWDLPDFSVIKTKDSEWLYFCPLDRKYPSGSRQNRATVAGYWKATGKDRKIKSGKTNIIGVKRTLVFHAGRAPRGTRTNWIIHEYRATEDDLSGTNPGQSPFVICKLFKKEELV
Chain of GST-WRKY1(266-371) (Q9SI37 266-371): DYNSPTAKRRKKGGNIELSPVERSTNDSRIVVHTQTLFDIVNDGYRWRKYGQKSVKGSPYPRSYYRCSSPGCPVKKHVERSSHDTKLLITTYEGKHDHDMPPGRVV

In the case of AGTTGACC, the binding signal came to 0.0645 E-score in assay [1] and 0.49 E-score in assay [2].

As for ATTTGACC, the binding signal in [3] is 0.079 E-score; in assay [2], 0.481 E-score.

Turning to GGTCAAGA, the binding signal came out at 0.09 E-score in assay [4], 0.0594 E-score in assay [5], 0.08 E-score in [6] and 0.477 E-score in assay [2].

In the case of CGTTTGAC, the binding signal stood at 0.0858 E-score in assay [7], 0.0589 E-score in [8], 0.0861 E-score in assay [6] and 0.476 E-score in assay [2].

As to GAGTCAAC, the binding signal in assay [4] is 0.14 E-score; in assay [2] it was 0.487 E-score.

Regarding GAAAAGTC, the binding signal in [4] is 0.139 E-score; in assay [7], 0.137 E-score; in assay [8], 0.145 E-score; in assay [6] it was 0.0971 E-score; in assay [9], 0.19 E-score; in assay [2] it was 0.413 E-score.

Regarding GAATTGAC, the binding signal is 0.0993 E-score in assay [3]; 0.092 E-score in assay [7]; 0.0675 E-score in assay [5]; 0.0714 E-score in assay [6]; 0.051 E-score in assay [9]; 0.439 E-score in [2].

With GAAGGTCA, the binding signal in [1] amounted to 0.116 E-score; in [9] it was 0.0878 E-score; in assay [2] it was 0.426 E-score.

Take GACTTGAC: the binding signal stood at 0.11 E-score in [3]; 0.199 E-score in assay [7]; 0.0614 E-score in assay [5]; 0.0707 E-score in assay [9]; 0.458 E-score in [2].

TCGTCAAA: the binding signal in [3] was 0.0878 E-score; in [7], 0.0946 E-score; in assay [6], 0.0744 E-score; in [2], 0.432 E-score.

Consider TGACTGCA, for which the binding signal in assay [1] came out at 0.0778 E-score; in [3], 0.0624 E-score; in assay [7] it was 0.0918 E-score; in assay [2] it was 0.413 E-score.

As to CGAAGTCA, the figures for the binding signal in assay [1], in assay [9] and in assay [2] were 0.0962 E-score, 0.132 E-score and 0.42 E-score, respectively.

For the sequence GTAGGTCA, the binding signal came to 0.129 E-score in [4], 0.0647 E-score in assay [9] and 0.416 E-score in assay [2].

On to GCGTTGAC, for which the binding signal is 0.0691 E-score in assay [4], 0.116 E-score in assay [8] and 0.488 E-score in [2].

In the case of ACTTGACT, the binding signal in assay [3] worked out at 0.0752 E-score; in [7] it was 0.186 E-score; in assay [5], 0.0808 E-score; in assay [6], 0.0742 E-score; in [2], 0.456 E-score.

On to AAAGTCTT, for which the binding signal in [1] was found to be 0.0508 E-score; in assay [3], 0.109 E-score; in assay [2] it was 0.429 E-score.

With TGACCCCA, the binding signal in assay [4] is 0.0651 E-score; in assay [2], 0.428 E-score.

With GGAAGTCA, the binding signal in assay [1] was 0.132 E-score; in [4], 0.0521 E-score; in [5], 0.0837 E-score; in [9], 0.0895 E-score; in assay [2], 0.429 E-score.

GACCAAGA: the binding signal turned out to be 0.0567 E-score in [4] and 0.403 E-score in assay [2].

In the case of GTGTCAAC, the binding signal in assay [4] came out at 0.0933 E-score; in assay [8], 0.0561 E-score; in [2] it was 0.404 E-score.

Turning to CTCGTCAA, the binding signal in [3] was 0.0602 E-score; in assay [7], 0.0515 E-score; in [8] it was 0.0553 E-score; in assay [2] it was 0.424 E-score.

Consider CTGACCAC, for which the binding signal in [4] was determined as 0.0574 E-score; in assay [2], 0.41 E-score.

As to CAGTTGAC, the binding signal in assay [4] was found to be 0.135 E-score; in [3], 0.0582 E-score; in [7], 0.112 E-score; in assay [8], 0.0525 E-score; in [6], 0.0574 E-score; in assay [2] it was 0.477 E-score.

Take CCGTTGAC: the binding signal came to 0.157 E-score in [4], 0.0578 E-score in assay [5], 0.126 E-score in [8] and 0.49 E-score in assay [2].

With GTTTGACA, the binding signal in [3] was 0.0647 E-score; in assay [7], 0.101 E-score; in assay [6], 0.0521 E-score; in assay [2] it was 0.417 E-score.

With GTTGACGA, the binding signal in assay [7] stood at 0.0784 E-score; in assay [2], 0.453 E-score.

With GAAGACCA, the binding signal in [4] came to 0.0558 E-score; in [2], 0.442 E-score.

In the case of GATTTGAC, the binding signal came to 0.122 E-score in [7] and 0.464 E-score in assay [2].
